# Data published in publication PMC7862700, “An all-to-all approach to the identification of sequence-specific readers for epigenetic DNA modifications on cytosine”.
# How the values were obtained:
# Assay in all cases: DAPPL (digital affinity profiling via proximity ligation, sequencing); 10 mM Tris-HCl pH 7.5, 50 mM NaCl, 1 mM DTT, 4% glycerol, room temperature, 30 min; GST-TFs on glutathione beads, 16-mer random dsDNA library, 0.1% formaldehyde crosslink after washing; high values mean tight binding
# Details in all cases: protein: recombinant; tags: N-terminal GST; dsDNA, one strand shown
# [1] = molecular target: T1, FLI1 (Homo sapiens, UniProt Q01543 1-452)
# T1 sequence: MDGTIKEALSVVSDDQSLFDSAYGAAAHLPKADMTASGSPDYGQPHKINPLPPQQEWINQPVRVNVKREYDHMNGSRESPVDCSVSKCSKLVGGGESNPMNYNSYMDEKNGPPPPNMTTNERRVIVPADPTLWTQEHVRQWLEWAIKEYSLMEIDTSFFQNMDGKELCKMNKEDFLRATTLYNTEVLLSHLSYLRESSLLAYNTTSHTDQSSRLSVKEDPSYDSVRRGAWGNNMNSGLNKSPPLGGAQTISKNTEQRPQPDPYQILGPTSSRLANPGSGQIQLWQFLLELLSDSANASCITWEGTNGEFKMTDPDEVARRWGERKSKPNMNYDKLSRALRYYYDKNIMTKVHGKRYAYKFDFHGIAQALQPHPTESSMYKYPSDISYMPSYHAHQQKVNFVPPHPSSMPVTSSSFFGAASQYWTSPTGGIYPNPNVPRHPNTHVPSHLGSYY
# How it was run: (§1)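 Yeast served to express human transcription factors as GST fusions, which were then captured on glutathione beads and labelled with DNA barcodes. Pooled with a tag-only sample, they were incubated with 200 nmole of a 16-mer random double-stranded DNA library for 30 min at room temperature in Tris/NaCl/DTT/glycerol buffer, washed, crosslinked with 0.1% formaldehyde, ligated by proximity, amplified by PCR and sequenced. Dividing each hexamer's read frequency for a factor by its frequency for the tag-only sample gives the binding signal.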
# [2] = molecular target: T2, ELK1 (Homo sapiens, UniProt P19419 1-428)
# T2 sequence: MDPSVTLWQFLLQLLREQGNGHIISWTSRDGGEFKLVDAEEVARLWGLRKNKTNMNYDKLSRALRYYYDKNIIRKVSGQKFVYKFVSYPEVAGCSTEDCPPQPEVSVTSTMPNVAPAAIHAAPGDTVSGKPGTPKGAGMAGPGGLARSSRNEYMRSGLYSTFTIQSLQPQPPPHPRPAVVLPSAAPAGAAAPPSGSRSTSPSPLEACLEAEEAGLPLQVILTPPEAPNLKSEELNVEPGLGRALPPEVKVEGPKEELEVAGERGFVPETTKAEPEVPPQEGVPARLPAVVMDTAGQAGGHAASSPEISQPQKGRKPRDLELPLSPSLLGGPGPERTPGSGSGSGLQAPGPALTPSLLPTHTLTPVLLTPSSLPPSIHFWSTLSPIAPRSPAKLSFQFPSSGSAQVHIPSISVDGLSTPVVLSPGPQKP
# How it was run: as §1
# [3] = molecular target: T3, GABPA (Homo sapiens, UniProt Q06546 1-454)
# T3 sequence: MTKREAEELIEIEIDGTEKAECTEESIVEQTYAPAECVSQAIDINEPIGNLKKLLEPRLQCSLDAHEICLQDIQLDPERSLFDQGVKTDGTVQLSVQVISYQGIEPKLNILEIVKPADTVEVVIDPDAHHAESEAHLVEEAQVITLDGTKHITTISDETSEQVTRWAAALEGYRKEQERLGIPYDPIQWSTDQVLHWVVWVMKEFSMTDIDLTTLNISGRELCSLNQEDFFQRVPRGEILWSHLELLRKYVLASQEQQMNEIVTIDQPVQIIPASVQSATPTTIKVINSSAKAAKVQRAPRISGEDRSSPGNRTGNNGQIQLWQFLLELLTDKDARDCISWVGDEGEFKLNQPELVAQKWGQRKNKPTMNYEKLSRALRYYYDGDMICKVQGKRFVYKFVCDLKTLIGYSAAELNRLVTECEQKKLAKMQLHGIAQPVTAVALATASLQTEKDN
# How it was run: as §1
# [4] = molecular target: ELF1 (Homo sapiens, UniProt P32519 1-619)
# How it was run: as §1
# [5] = molecular target: T4, EHF (Homo sapiens, UniProt Q9NZC4 1-300)
# T4 sequence: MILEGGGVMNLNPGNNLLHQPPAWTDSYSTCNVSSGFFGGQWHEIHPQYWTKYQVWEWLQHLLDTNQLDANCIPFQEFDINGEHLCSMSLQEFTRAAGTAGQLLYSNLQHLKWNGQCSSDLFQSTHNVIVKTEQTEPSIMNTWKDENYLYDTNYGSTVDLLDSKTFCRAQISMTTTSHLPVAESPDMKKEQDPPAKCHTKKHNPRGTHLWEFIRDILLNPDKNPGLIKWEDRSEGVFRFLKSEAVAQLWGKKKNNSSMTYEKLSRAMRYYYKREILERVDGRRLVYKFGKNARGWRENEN
# How it was run: as §1
# [6] = molecular target: SPI1 (Homo sapiens, UniProt P17947 1-270)
# How it was run: as §1
# [7] = molecular target: T5, SPIC (Homo sapiens, UniProt Q8N5J4 1-248)
# T5 sequence: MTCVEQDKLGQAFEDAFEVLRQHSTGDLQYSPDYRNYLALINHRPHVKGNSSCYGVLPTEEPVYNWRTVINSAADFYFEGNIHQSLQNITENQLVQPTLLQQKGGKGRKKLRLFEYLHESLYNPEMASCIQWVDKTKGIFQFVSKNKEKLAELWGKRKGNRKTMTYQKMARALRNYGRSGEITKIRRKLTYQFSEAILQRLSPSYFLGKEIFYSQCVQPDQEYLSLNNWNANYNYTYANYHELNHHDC
# How it was run: as §1
# [8] = molecular target: ELF4 (Homo sapiens, UniProt Q99607 1-663)
# How it was run: as §1
# [9] = molecular target: T6, ELK4 (Homo sapiens, UniProt P28324-2 1-405)
# T6 sequence: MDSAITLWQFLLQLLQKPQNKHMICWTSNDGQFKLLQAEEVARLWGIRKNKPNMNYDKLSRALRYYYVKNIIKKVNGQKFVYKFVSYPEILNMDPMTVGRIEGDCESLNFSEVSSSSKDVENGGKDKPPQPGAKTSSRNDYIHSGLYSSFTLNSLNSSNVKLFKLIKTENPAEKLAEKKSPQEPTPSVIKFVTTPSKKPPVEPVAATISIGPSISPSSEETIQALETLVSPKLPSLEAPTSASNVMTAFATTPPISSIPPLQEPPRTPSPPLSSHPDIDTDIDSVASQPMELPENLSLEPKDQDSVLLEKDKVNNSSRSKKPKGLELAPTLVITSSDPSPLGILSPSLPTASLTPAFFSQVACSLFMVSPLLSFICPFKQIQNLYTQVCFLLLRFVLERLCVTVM
# How it was run: as §1
# [10] = molecular target: T7, ETV2 (Homo sapiens, UniProt O00321 1-342)
# T7 sequence: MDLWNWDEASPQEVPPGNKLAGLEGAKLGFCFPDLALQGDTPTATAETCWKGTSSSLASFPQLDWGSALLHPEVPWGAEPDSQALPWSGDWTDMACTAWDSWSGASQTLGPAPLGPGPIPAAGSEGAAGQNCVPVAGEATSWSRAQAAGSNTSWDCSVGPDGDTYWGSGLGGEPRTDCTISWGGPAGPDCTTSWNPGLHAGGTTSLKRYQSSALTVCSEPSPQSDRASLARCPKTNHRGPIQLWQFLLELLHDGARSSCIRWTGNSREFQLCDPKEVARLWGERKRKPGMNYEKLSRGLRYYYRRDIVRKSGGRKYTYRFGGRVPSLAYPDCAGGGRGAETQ
# How it was run: as §1
# [11] = molecular target: T8, ELF3 (Homo sapiens, UniProt P78545 1-371)
# T8 sequence: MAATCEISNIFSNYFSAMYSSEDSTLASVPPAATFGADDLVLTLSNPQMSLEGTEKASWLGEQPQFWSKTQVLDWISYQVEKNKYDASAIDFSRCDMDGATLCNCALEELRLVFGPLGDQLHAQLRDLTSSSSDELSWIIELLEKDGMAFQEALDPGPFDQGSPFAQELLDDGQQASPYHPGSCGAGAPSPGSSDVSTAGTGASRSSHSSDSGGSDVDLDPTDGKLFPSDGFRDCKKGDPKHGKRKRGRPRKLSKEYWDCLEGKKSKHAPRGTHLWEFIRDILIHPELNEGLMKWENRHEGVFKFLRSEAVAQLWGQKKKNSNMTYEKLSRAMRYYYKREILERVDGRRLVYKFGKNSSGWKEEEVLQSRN
# How it was run: as §1
# [12] = molecular target: ETV1 (Homo sapiens, UniProt P50549 1-477)
# How it was run: as §1
# [13] = molecular target: T9, ETV7 (Homo sapiens, UniProt Q9Y603 1-341)
# T9 sequence: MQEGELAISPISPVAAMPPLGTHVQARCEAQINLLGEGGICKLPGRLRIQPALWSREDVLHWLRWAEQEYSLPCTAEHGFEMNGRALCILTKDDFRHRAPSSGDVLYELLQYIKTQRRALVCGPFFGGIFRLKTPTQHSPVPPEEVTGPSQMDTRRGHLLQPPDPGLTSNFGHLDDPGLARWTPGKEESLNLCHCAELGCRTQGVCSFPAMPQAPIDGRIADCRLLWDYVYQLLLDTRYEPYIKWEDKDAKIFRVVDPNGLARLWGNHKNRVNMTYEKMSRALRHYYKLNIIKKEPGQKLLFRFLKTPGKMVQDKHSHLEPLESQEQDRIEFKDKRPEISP
# How it was run: as §1
# [14] = molecular target: T10, ETV3 (Homo sapiens, UniProt P41162-2 1-143)
# T10 sequence: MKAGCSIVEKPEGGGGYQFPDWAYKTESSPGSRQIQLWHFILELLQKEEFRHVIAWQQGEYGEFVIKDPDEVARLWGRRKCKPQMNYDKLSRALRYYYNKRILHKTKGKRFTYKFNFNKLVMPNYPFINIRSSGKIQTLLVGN
# How it was run: as §1
# Chain of ELF1 (P32519 whole entry): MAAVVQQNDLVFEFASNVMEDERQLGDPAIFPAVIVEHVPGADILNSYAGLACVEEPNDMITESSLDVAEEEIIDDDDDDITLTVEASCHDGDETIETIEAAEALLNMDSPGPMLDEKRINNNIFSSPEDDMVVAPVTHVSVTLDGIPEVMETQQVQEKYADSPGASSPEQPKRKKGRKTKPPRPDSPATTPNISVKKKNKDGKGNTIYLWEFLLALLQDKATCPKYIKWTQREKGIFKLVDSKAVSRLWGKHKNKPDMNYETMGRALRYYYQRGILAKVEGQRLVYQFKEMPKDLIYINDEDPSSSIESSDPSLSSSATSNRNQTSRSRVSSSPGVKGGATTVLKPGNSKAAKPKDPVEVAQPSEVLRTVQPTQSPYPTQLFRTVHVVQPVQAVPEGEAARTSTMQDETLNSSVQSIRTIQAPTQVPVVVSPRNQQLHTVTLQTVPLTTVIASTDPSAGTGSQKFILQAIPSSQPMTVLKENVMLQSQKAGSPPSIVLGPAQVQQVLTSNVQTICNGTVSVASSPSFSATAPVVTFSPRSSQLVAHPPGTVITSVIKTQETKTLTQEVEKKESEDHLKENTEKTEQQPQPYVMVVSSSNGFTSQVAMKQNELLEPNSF
# Chain of ELF4 (Q99607 whole entry): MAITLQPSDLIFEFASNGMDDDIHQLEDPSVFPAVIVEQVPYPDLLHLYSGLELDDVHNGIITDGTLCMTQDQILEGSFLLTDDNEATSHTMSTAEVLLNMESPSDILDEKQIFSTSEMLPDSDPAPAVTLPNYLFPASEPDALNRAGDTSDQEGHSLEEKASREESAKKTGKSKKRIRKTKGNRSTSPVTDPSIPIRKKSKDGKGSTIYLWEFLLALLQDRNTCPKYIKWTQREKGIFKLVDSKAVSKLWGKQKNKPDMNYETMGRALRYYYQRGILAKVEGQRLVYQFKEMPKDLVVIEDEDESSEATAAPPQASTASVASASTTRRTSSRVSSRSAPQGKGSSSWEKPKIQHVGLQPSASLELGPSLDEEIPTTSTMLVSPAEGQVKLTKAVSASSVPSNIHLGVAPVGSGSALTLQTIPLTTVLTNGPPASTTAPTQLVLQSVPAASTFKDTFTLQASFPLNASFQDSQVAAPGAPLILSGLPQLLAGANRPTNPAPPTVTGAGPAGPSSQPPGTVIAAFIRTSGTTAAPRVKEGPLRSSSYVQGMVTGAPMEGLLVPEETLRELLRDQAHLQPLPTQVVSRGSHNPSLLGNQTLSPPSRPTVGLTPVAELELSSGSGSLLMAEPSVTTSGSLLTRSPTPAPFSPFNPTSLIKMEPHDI
# Chain of ETV1 (P50549 whole entry): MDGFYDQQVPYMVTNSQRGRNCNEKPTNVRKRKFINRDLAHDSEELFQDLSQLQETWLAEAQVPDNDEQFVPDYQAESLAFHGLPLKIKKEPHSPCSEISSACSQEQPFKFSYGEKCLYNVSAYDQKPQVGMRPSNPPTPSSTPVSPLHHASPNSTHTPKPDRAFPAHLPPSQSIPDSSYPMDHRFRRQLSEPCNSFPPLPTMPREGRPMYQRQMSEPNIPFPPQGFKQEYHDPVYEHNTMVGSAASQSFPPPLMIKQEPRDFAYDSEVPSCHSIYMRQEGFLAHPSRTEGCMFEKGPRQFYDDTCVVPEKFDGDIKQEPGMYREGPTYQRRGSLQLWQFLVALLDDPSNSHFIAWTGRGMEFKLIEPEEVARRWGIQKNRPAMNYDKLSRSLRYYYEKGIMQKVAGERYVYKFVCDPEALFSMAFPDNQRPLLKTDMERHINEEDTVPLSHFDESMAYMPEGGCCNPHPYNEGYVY
sequence,measurement,setting,value
AGCTGA,binding signal,[1],"1.02 fold enrichment (6-mer frequency, TF over GST control)"
same,binding signal,[2],"1.07 fold enrichment (6-mer frequency, TF over GST control)"
same,binding signal,[3],"1.01 fold enrichment (6-mer frequency, TF over GST control)"
same,binding signal,[4],"1.1 fold enrichment (6-mer frequency, TF over GST control)"
same,binding signal,[5],"1.11 fold enrichment (6-mer frequency, TF over GST control)"
same,binding signal,[6],"1.01 fold enrichment (6-mer frequency, TF over GST control)"
same,binding signal,[7],"1.14 fold enrichment (6-mer frequency, TF over GST control)"
same,binding signal,[8],"1.01 fold enrichment (6-mer frequency, TF over GST control)"
same,binding signal,[9],"1.02 fold enrichment (6-mer frequency, TF over GST control)"
same,binding signal,[10],"1.08 fold enrichment (6-mer frequency, TF over GST control)"
same,binding signal,[11],"1.14 fold enrichment (6-mer frequency, TF over GST control)"
same,binding signal,[12],"1.08 fold enrichment (6-mer frequency, TF over GST control)"
same,binding signal,[13],"1.09 fold enrichment (6-mer frequency, TF over GST control)"
same,binding signal,[14],"1.05 fold enrichment (6-mer frequency, TF over GST control)"
